Laboratory results as given in PubChem BioAssay AID1347434 (National Center for Advancing Translational Sciences (NCATS), 2020).
About 30 (2%) of roughly 1,200 compounds were called active. Another 23% or so got no clear call; they are omitted. Calls follow the shape of the dose curve; as a rule, active = well fitted inhibition curve with a large enough effect; inconclusive = small, poorly fitted or top-dose-only effect; inactive = flat fitted curve, though single readings scatter. The full list was thinned out, with actives kept by preference.

The compounds below were run against Single-stranded DNA cytosine deaminase (Homo sapiens) (UniProt Q9GZX7) (assay: Confirmatory qHTS assay for inhibitors of Activation Induced Cytidine Deaminase (AID): AID signals). Settings: recombinant AID, FRET deamination/UDG coupled fluorescence, 4 h; series mostly up to 115 µM; activity, negative = inhibition: at the top concentration.
Chain of Single-stranded DNA cytosine deaminase (Homo sapiens) (Q9GZX7 whole entry, looked up): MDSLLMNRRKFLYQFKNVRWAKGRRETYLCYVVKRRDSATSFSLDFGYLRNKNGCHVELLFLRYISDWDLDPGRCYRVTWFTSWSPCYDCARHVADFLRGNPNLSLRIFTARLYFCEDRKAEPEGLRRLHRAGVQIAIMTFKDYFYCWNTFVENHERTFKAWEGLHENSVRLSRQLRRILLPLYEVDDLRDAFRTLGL
Excerpt: Assay Provider (PI) Patricia Gearhart Ph.D. National Institute on Aging National Institute of Health (NIH), Bethesda, MD Assay Provider (PI) Rahul Kohli Ph.D. Perelman School of Medicine University of Pennsylvania, Philadelphia, PA Activation-Induced Deaminase (AID) is a cytosine deaminase which converts cytosine into uracil within stretches of ssDNA. The presence of uracil in DNA initiates a cascade of mutagenic DNA repair to introduce point mutations and DNA double strand breaks. Specific targeting of AID to the immunoglobulin heavy chain loci (Igh) promotes mutagenesis in the antibody variable region for somatic hypermutation (SHM) or switch regions leading to class switch recombination (CSR). However, AID also plays a role in accumulating unnecessary mutations across the genome. Mis-targeting of AID results in the initiation of tumor development and leads to greater drug resistance among cancer cells when continually expressed. To identify an AID inhibitor, a small molecule library will be screened in collaboration with NCATS core facility at NIH. To confirm biological function, inhibitors will be examined in an in vitro murine B-cell activation assay and subsequent secondary validation screens. Top molecules will be further screened to identify inhibitory efficacy against a wild type primary splenocytes assay. Using these approaches, we hope to identify a small molecule with great efficacy and low toxicity for use as a molecular probe to further characterize AID's intricacies, or even as a therapeutic. A FRET based analysis of cytosine deamination, was developed to identify potential inhibitors of AID catalytic activity. This screen has two signal output, Read 1 evaluates the AID inhibition response. The second readout (Read 2) evaluates UDG response and is uses as a counterscreen to exclude false positive inhibitors. Inhibition in AID and inactivity in the UDG signal is the desired outcome for this assay.
PROTOCOL TABLE SEQUENCE No. (e.g., 1, 2, 3, etc.); […] (e.g., Cells, Incubation, Reagent, etc.); VALUE; DESCRIPTION 1a; Reagent; 3 uL; [4/3x] 1 uM AID/2.67 U/mL UDG 1b; Reagent; 3 uL; 2 U/mL UDG 1c; Reagent; 3 uL; 1 uM AID 2a; Compound; 46 nL; Follow-up plates (0.64 uM - 10 mM) 2b; Control; 46 nL; ATA (16.4 nM - 10 mM) 3; Time; 10 min; incubation at room temperature 4; Reagents; 1 uL; [4x] 250 nM DJC20 / 250 nM DJC23 [Substrate] 5; Time; 4 hr; incubation at room temperature 6; Reagent; 4 uL; [2x] 250 mM NaOH 7; Time; 15 sec; centrifuge at 1000 rpm 8; Time; 30 min; incubation at room temperature 9a; Detection; fluorescence (Read 1: AID); EnVision (PerkinElmer) plate reader, 540 excitation and 590 emission filters 9b; Detection; fluorescence (Read 2: UDG); EnVision (PerkinElmer) plate reader, 560 excitation and 665 emission filters NOTES (numbers refer to sequence above) 1a; Reagents were dispensed in a medium-binding black solid-bottom Greiner plates (789176F) using a BioRptr liquid dispenser. Dispense 3 uL of [4/3x] 1 uM AID (provided by Kohli lab) and [4/3x] 2 U/mL UDG (NEB M0280L) into columns 1, 2, 5 to 48. 1b; Dispense 3 uL of [4/3x] 2 U/mL UDG into column 3. 1c; Dispense 3 uL of [4/3x] 1 uM AID into column 4. 2a; Compound ([…] [uM]: 0.64; 3.2; 16; 80; 400; 2,000; 10,000; 20,000) double pin-transferred (Dip Factor = 2) using the Kalypsys (Wako USA) pintool equipped with a 1536 pinhead for a final concentration range of 7.32 nM - 114 uM. 2b; 10 mM Aurintricarboxylic Acid (Sigma A1895) (ATA, 8-point, n = 2, 1:2.5 dilution in column 2) double pin-transferred (Dip Factor = 2) using the Kalypsys (Wako USA) pintool equipped with a 1536 pinhead for a [final] range of 186 nM - 114 uM. 3; Room temperature incubation. 4; Dispense 1 uL of substrate mixture from the Kohli lab [4x] […] DJC20 and [4x] 250 nM DJC23 into columns 1 to 48 . 5; Room temperature incubation. 6; Dispense 4 uL of […] [2x] 250 mM NaOH into columns 1 to 48. 7; Centrifugation step to remove bubbles. […]
% is scaled to controls: 0 for no effect and ±100 for the full control effect; potency is read from the fitted curve at half-maximal effect.

activity, negative = inhibition, inactive:
CCN(CC)CCNC(=O)c1ccc2c(=O)n3nc(Nc4ccccc4OC)sc3nc2c1 -25.4%
CC1=C(C(=O)NCc2cccc(Cl)c2)C2(CCCCCC2)OC1=O 1.97%
Cc1ccc2c(c1)c(=O)c(C(=O)c1ccccc1)cn2Cc1ccccc1F -20.4%
Cc1cccc(N2CCN(C(=O)C3CCCN(C(=O)c4cc5sccc5n4C)C3)CC2)c1C (centres undefined) -19.6%
CCOC(=O)c1ccc(NC(=O)CC2Nc3cccc4cccc(c34)NC2=O)cc1 (centres undefined) -7.25%
Cc1cccc(Cn2c(=O)n3nc(-c4ccccc4)nc3c3ccccc32)c1 -4.38%
Cc1cccc(-n2ccnc2SCC(=O)Nc2cccc3ccccc23)c1 1.1%
COc1ccc(C(=O)Nc2nc3n(n2)C(c2ccc(Cl)cc2)C=C(c2ccccc2)N3)cc1OC (centres undefined) -25.4%
Cc1nc2nc(SCC(=O)NCc3ccccc3)nn2c(C)c1Cc1ccccc1Cl -23.7%
Cc1cccc(C)c1NC(=O)CS(=O)(=O)c1nc(-c2ccc(Cl)cc2)cn1-c1ccccc1 -7.27%
CCCCCn1c(CCCNC(=O)c2cccc(C)c2)nc2ccccc21 -19.1%
CCCOc1ccc(-c2nn(-c3ccccc3)cc2C2NC(=O)NC(C)=C2C(=O)OC(C)C)cc1 (centres undefined) -11.1%
O=C(NCCc1ccccc1)c1sc2ncccc2c1-n1cccc1 -19.5%
CCOc1ccc(CCNC(=O)c2nc(-c3cccc(F)c3)n3c2CCCCC3)cc1OCC -12%
COc1ccc2c(C)cc(SCC(=O)Nc3nsc(-c4ccc(C(C)(C)C)cc4)n3)nc2c1 -8.76%
Cc1oc(-c2cccc(Br)c2)nc1Cn1c(SCc2cccc(F)c2)nc2cccnc21 0.648%
CCC1CCCCN1C(=O)CSc1nc2c([nH]c3ccccc32)c(=O)n1-c1cccc(OC)c1 (centres undefined) -12.2%
Cc1ccc(C)c(N2CCN(C(=O)Cn3nc(Cc4cccnc4)c4ccccc4c3=O)CC2)c1 -7.71%
O=C(NCCn1cc(SCc2ccc(C(F)(F)F)cc2)c2ccccc21)c1cccs1 7.38%
CCc1ccc(-n2c(SCc3nc(-c4cc(OC)ccc4OC)no3)nnc2-c2ccccc2)cc1 -19%
CC1CCCCN1C(=O)CSc1nc2ccccc2nc1Cc1ccccc1 (centres undefined) -15.5%
CC(C)c1ccc(S(=O)(=O)c2cnc(SCC(=O)Nc3cccc(C(F)(F)F)c3)nc2N)cc1 -5.26%
COc1ccc(S(=O)(=O)N(CC(=O)NC(C)c2ccccc2)c2ccc(C)cc2)cc1OC (centres undefined) 1.71%
CCN(CC)CCNC(=O)c1ccc2c(=O)n3nc(Nc4ccccc4)sc3nc2c1 -15.6%
Cc1cc(Nc2cccc(F)c2)n2nc(-c3ccco3)nc2n1 7.61%
COc1ccc(-n2cc(-c3ccccc3)c3c(NC4CCCC4)ncnc32)cc1 -13.8%
Cc1ccc(S(=O)(=O)Nc2nc3n(n2)C(c2ccccc2Cl)C=C(c2ccccc2)N3)cc1 (centres undefined) -17.4%
Cc1cccc(C(=O)Nc2sc3c(c2C(=O)O)CCCC3)c1 -16.9%
Cc1cc(C)c(NC(=O)CSc2ncc(S(=O)(=O)c3ccc(C(C)(C)C)cc3)c(=O)[nH]2)c(C)c1 -9.91%
Cn1c(SCc2ccc(F)cc2)nc2ccc(C(=O)NCc3ccc(F)cc3)cc21 -11.1%
Cc1ccc2nc(Cl)c3cc(C(=O)N4CCCCC4C)sc3c2c1 (centres undefined) -7.66%
Cc1ccc(C)c(N2CCN(CCCNc3ncnc4onc(-c5ccc(Cl)cc5)c34)CC2)c1 -2.73%
CC(C)(C)OC(=O)N1CCC(c2c(C(=O)NCCN3CCC(Cc4ccccc4)CC3)cnn2-c2ccccc2)CC1 -19.5%
Cc1cc2c(cc3c(SCc4cccc(Cl)c4)nnc(C)n32)o1 0.875%
CCN(CC)CCCNC(=O)c1ccc2c(c1)sc1nc(-c3ccc(C)cc3)cn12 -24.7%
CC1=Nc2cc(C(=O)N3CCC(C)CC3)ccc2Sc2ccc(Cl)cc21 -5.99%
COc1ccc(OC)c(Nc2sc(C(=O)c3ccccc3)c(N)c2S(=O)(=O)c2ccccc2)c1 -2.04%
O=C(CCCCCn1c(=O)[nH]c2ccccc2c1=O)NCc1ccc(Cl)cc1 9.51%
CCOC(=O)c1c(C)n(-c2ccccc2)c2ccc(OC(=O)c3ccccc3NC(=O)C(C)(C)C)cc12 11.3%
CCc1ccc(OCC(=O)N(Cc2ccc(C(C)C)cc2)C2CCS(=O)(=O)C2)cc1 (centres undefined) -7.21%
COc1cccc(-c2nc(CS(=O)CC(=O)N3CCN(c4cccc(C(F)(F)F)c4)CC3)c(C)o2)c1 (centres undefined) -23.9%
CCc1ccc2c(c1)c(=O)c(S(=O)(=O)c1ccc(Cl)cc1)cn2CC -7.45%
COc1ccc(OC)c(NC(=O)N2CC(C)Oc3ccc(C)cc32)c1 (centres undefined) -7.39%
CCc1ccc(CNC(=O)c2cnc3sc(N(CC)CC)nn3c2=O)cc1 -15.7%
COc1ccc(-n2c(-c3ccc(C)cc3)cc3c2CC(C)(C)CC3=O)c(OC)c1 -15.8%
Cc1cccc(N(CC(=O)NCCSCc2cccc(Cl)c2)S(=O)(=O)c2ccccc2)c1C -3.57%
O=C(c1ccc(F)cc1)c1cn(Cc2ccccc2)c2cc3c(cc2c1=O)OCO3 -10.5%
C=Cc1ccc(CSc2nc(-c3ccc(OC)cc3)nc3c2Cc2c(CO)cnc(C)c2O3)cc1 -8.87%
Cc1cccc(C)c1OCC(=O)N(Cc1ccco1)Cc1ccco1 -0.167%
CC(=O)c1ccc(NC(=O)C2CCN(c3nnc(C)c4c(C)n(-c5ccccc5)nc34)CC2)cc1 -29.1%
CCOC(=O)C1=C(CN(CC)Cc2ccccc2)NC(=O)NC1c1ccc(OC(C)C)cc1 (centres undefined) -13.7%
Nc1ccc2oc(Cc3ccc(Cl)cc3)nc2c1 24.6%
COC(=O)c1ccc(OCC2c3cc(OC)c(OC)cc3CCN2C(=O)c2cccc(C)c2)cc1 (centres undefined) -7.23%
Cn1c(=O)c2c(-c3ccc(Br)cc3)n(CCc3ccccc3)cc2n(C)c1=O -16.2%
COc1ccccc1C(=O)NCCn1cc(SCc2ccccc2Cl)c2ccccc21 -0.695%
COC(=O)c1ccc(Cl)cc1NC(=O)Nc1nnc(N(C)Cc2ccccc2)s1 -11.9%
Cc1ccc(C)c(Cn2nc(-c3cc(C)ccc3C)ccc2=O)c1 -23.4%
CCc1ccc(NS(=O)(=O)c2ccc3oc(=O)c4ncn(CC)c4c3c2)cc1 -15.8%
COc1ccc(C)cc1NC(=O)c1c(C)oc2ncn(CC(C)C)c(=O)c12 -3.76%
CCOC(=O)C1=C(CN(CC)Cc2ccccc2)NC(=O)NC1c1ccc(Cl)cc1 (centres undefined) -14%
Cc1c(C)n(C)c2ccc(C(=O)N3CCN(c4ccccc4)CC3)cc12 0.494%
CCOC(=O)C1=C(CN2CCN(c3cc(C)ccc3C)CC2)NC(=O)NC1c1ccccc1 (centres undefined) -4.99%
Cc1ccc(C(=O)c2cn(Cc3cc(C)ccc3C)c3nc(C)ccc3c2=O)cc1 -26.6%
Cc1cccc(N2CCN(C(=O)c3sc4nc5n(c(=O)c4c3C)CCC5)CC2C)c1 (centres undefined) -8.89%
CCOC(=O)CSc1nnc2n(-c3ccccc3)c(=O)c3c4c(sc3n12)CC(C(C)(C)C)CC4 (centres undefined) -11.7%
Cc1ccc(C)c(N2CCN(C(=O)c3ccc(CS(=O)(=O)c4ccc(Br)cc4)o3)CC2)c1 -8.36%
CCc1cnc2c(c1SCc1ccccc1C)c(=O)n(C)c(=O)n2C -3.91%
O=C(c1noc2c1CCCCC2)N1CCN(c2ccc(Cl)cc2)CC1 -0.744%
COc1ccc(C(=O)c2sc3nc4c(c(C(F)(F)F)c3c2N)CN(C(C)=O)CC4)cc1OC 6.76%
CCc1nc2ccc(C(=O)N3CCN(c4ccc(Cl)cc4)CC3)cc2nc1CC -22.4%
CCN(C(=O)Cn1c(SCC(=O)Nc2ccc(OC)cc2)nc2ccccc21)c1cccc(C)c1 -22%
CCc1ccc(NC(=O)c2ccc3c(O)c(S(=O)(=O)c4ccccc4)c(=O)[nH]c3c2)cc1 -17.9%
Cc1ccc(N(CC(=O)N2CCN(c3cc(C)ccc3C)CC2)S(=O)(=O)c2c(C)nn(C)c2C)cc1 -24.2%
O=C(NCCn1cc(SCc2cccc(F)c2)c2ccccc21)c1cccc(C(F)(F)F)c1 2.49%
CC1CCN(S(=O)(=O)c2ccc3c(c2)c(=O)c(C(=O)NC(C)c2ccccc2)cn3C)CC1 (centres undefined) -15%
CCc1nc(Nc2ccc(F)c(Cl)c2)c2c3c(sc2n1)CCCC3 2.84%
Cc1ccc(S(=O)(=O)N2CCCC2C(=O)Nc2ccc(Br)cc2)cc1 (centres undefined) -1.15%
Cc1cccc(CSc2ccc3nnc(CCNS(=O)(=O)c4ccccc4)n3n2)c1 -23.8%
Cc1ccccc1NC(=O)c1ccc(N(Cc2ccccc2)S(C)(=O)=O)cc1 0.827%
Cc1ccc(C(=O)Nc2ccccc2C(=O)O)cc1S(=O)(=O)N1CCCCCC1 -18.5%

Potency, active:
Nc1c(S(=O)(=O)O)cc(Nc2ccc(Nc3nc(Cl)nc(Nc4ccc(S(=O)(=O)O)cc4)n3)c(S(=O)(=O)O)c2)c2c1C(=O)c1ccccc1C2=O 20 µM
N#C/C(=C\c1ccc(-c2cc(Cl)ccc2Cl)o1)C(=O)Nc1ccccc1C(=O)O 28.2 µM
CC(=O)O[C@H]1C[C@@H]2CC[C@@H]3[C@H](CC[C@@]4(C)[C@H]3C[C@H]([N+]3(C)CCCCC3)[C@@H]4OC(C)=O)[C@@]2(C)C[C@@H]1[N+]1(C)CCCCC1 17.8 µM
O=C1C(SCCO)=C(SCCO)C(=O)c2ccccc21 14.1 µM
CC1(C)CCC2=C(O1)c1ccccc1C(=O)C2=O 7.08 µM
O=C(CSc1nc(-c2ccc(F)cc2)nc2c1Cc1ccccc1O2)Nc1cccc(C(=O)O)c1 31.6 µM
CC(C)c1ccc(NC(=O)c2ccc3c(O)c(S(=O)(=O)c4ccccc4)c(=O)[nH]c3c2)cc1 31.6 µM
C[N+](C)(CCCCCC[N+](C)(C)CCCN1C(=O)c2cccc3cccc(c23)C1=O)CCCN1C(=O)c2cccc3cccc(c23)C1=O 5.01 µM
COc1cc(/C=C(\C#N)C(=O)Nc2nnc(C(F)(F)F)s2)ccc1OCc1ccc(C(F)(F)F)cc1C(F)(F)F 31.6 µM
